Test results taken from the supplement of paper PMC10338343.
± gives the standard deviation.

test system: MILI (PIWIL2) piRISC loaded with L1MC piRNA (26 nt); assay: pre-steady-state target cleavage rate (min^-1); guide: L1MC piRNA 5'p-UAACUAAAUACUAUGCAAGCUGUAGG; MIWI and MILI are mouse PIWI proteins and EfPiwi is from a freshwater sponge; tags in brackets are library labels; higher = faster piRNA-guided slicing of the target; settings: auxiliary factor: 500 nM mouse GTSF1
Procedure, shortened: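 For Cleave-'n-Seq, a transcribed, DNA-blocked target RNA library […] met 1 nM active affinity-purified piRISC with one synthetic guide at 33 °C for 0–8 or 0–960 min in HEPES–potassium acetate buffer, with or without 500 nM GTSF1 partner protein. Uncleaved targets were sequenced and normalised to depth and weakly complementary targets, with three trials pooled and k3 capped at 0.0001 min^-1. A burst-and-steady-state fit supplied the pre-steady-state cleavage rate.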
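Further: 1 nM active piRISC with 0.1 nM target library at 33 °C single turnover.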

Row | Sequence | pre-steady-state target cleavage rate
1 | UCCUGGAACAGCUUGCAUAGUUUUUACUUA | 0.0363 ± 0.011
2 | UCCUGCUACAGCUUGCAUAGUAUUUAGUGUA | 0.244 ± 0.048
3 | UCCUGCUACAGCUUGCAAAGUAUUUACUUA | 0.0653 ± 0.0078
4 | UCCUGGAUGUCGAAGCGUAGUAUUUAGUUA | 0.00313 ± 0.0025
5 | UCCUGGAUCAGCAAGCAUAGUAUUUACAAA | 0.108 ± 0.023
6 | UCCUGGAUCUCGUUGCAUAGUAUUUUCAAA | 0.0482 ± 0.013
7 | UCCUGGAACAGCUUGCAUAGAUUUUACAAA | 0.00713 ± 0.0045
8 | UCCUGGUACAGCUUGCAUAGUAUAAUGAAA | 0.0203 ± 0.0077
9 | UCCUCCUACAGCUUGCAUACUAUUUACAAA | 0.0449 ± 0.012
10 | UCCUGGAUGUCGAAGCAUAGUAUUUAGAUA | 0.00991 ± 0.0044
11 | UCCUGGAUGUCGAACCAUAGAAUUUAGUUA | < 0.0001
12 | UCCUGGAUGUCGAAGCAUAGUAUUAAGUUA | 0.034 ± 0.0088
13 | UCCUGGAACAGCUUGCAUAUUAUUUAGUUA | 0.0696 ± 0.008
14 | UCCUGGAUGUGCUUGCAUAGUUUUAAGUUA | 0.0104 ± 0.0059
15 | UCCUGGAUGUGCUUGCAUAGUAUUUGUUA | 0.0295 ± 0.011
16 | UCCUGGAUGUCCUUGCAUUCAAUUUAGUUA | 0.00852 ± 0.0047
17 | UCCUGCUACAGCUUGCAUCAGUAUUUAGUUA | 0.015 ± 0.0065
18 | UCCUGCUACAGCUUGCUAUGUAUUUAGAAA | 0.0133 ± 0.0063

Row | Sequence | pre-steady-state target cleavage rate
19 | UCCUGGAUGAGCUUGGAUAGAAUUUAGUUA | 0.0131 ± 0.0067
20 | UCCUGGAUCAGGAAGCAUAGUAUUUACAAA | 0.00413 ± 0.0036
21 | UCCUCCUACAGCAACCAUAGUAUUUAGAAA | 0.0741 ± 0.02
22 | UCCUGGAUGUCGAAGCAUAGUAUUUAGAUUA | 0.00757 ± 0.0041
23 | UCCUCCUACAGCUUGCAAUCUAUUUUCAAA | 0.0216 ± 0.0095
24 | UCCUGGAACAGCUUGCAUAGUAUUUAGGUA | 0.0622 ± 0.017
25 | UCCUGCUACAGCUUGCAAUGUAUUUACAAA | 0.0477 ± 0.014
26 | UCCUGCUACUCGUUGCAUAGUAUUUAGAAA | 0.179 ± 0.032
27 | UCCUGGAACAGCUUGCAUAGUUUUUUCAAA | 0.00594 ± 0.0037
28 | UCCUGGAUGUCCUUGCAUAGUAUUUUCAAA | 0.023 ± 0.0094
29 | UCCUGGUACUCCUUGCAUAGUAUUUACAAA | 0.0123 ± 0.006
30 | UCCUGGAUGUGCUUGCAUAGUUAAUAGUUA | 0.00482 ± 0.0042
31 | UCCUGGAACAGCUUGCUAUGUAUUUAGAAA | 0.00873 ± 0.0046
32 | UCCUGGAUGUCCUAGCAUAGAAUUUAGUUA | 0.00538 ± 0.004
33 | UCCUGGAUGUCCUUGCAUACUAUUAAGUUA | 0.0099 ± 0.0049
34 | UCCUGGAUGUCGAAACAUAGUAUUUAGUUA | 0.0131 ± 0.004
35 | UCCUGGAACAGCUUGCAUAGAAUUUACUUA | 0.0289 ± 0.011

same assay, conditions: auxiliary factor: none (no GTSF1)

Row | Sequence | pre-steady-state target cleavage rate
36 | UCCUGGAUGUCGAACGUUAGUAUUUGUUA | < 0.0001
37 | UCCUGGAUGUCGAACCAUACAAUUUAGUUA | < 0.0001
38 | UCCUGGAUGUCCUUGCAUACAUAAAUCAAA [g12:g19:cont:t1A] | < 0.0001
39 | UCCUGGAUGUCGAACGUUAGUAUUUAGUAA | < 0.0001
40 | UCCUGGAUGUCGAACGUAAGUAAUAAGUUA | < 0.0001
